The supplement of paper PMC6555819

tested on: VDR:RXRa (NR concentration 270 nM, RXRa partner concentration 90 nM); assay: PBM binding z-score (relative to random genomic background probes); higher = stronger binding; sequences stand for … in GC…GCGATTGACAGCGTAGAATGAAGG
Protocol: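 Protein-binding microarray (Agilent 4x180K custom design, double-stranded 60-nt probes: 5' GC cap, 34-nt variable region, 24-nt constant primer region; full probe sequence given). Purified or IVT nuclear receptor:RXRα heterodimers (3:1 NR:RXRα, mostly 270:90 nM) or homodimers were incubated for 1 h in PBS with 2% milk and no ligand, then detected with Alexa488 antibodies. Fluorescence from o1-orientation probes (~5 replicates averaged) was converted to z-scores against 500 random hg19 background probes. Variable regions are seed direct-repeat (DR0–DR5) sites, all their single-nucleotide variants and half-site ablations.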

| Sequence | PBM binding z-score |
| --- | --- |
| TCATATAGGTAAACAGGGGAAAGTCCGTAAGTTA | 1.06 |
| ATCTCTAGGTAACAAGCTCAGTGAAAGAGAGGAC | 0.159 |
| ACAGACAGGTGAGTGTAGGTAACTCAGCTGGACG | -0.371 |
| AGAATGAGGTTGTACGTAGATCAGGGAAGAAAGT | 0.177 |
| CCTACTGGGCCAAAAGTCATTGATTCCAATGCTC | -0.0662 |
| GCTACAGGGTCAGCTAGAGGCCAGAGTATGGAAA | 3.35 |
| TAGCCGAGGTCATGCGGGCCAGTATAGTGTCGGC | 5.82 |
| CGTCCAAGGTCAAAGGTGAGTGAAGAGATGACGG | 4.94 |
| AGAATGAGGTTACCAAAGATCAGGGCAACGCTTG | 1.69 |
| ATCTCTAGGTAAAGAGAGTTCAGTGAATGCAAAT | 3.33 |
| TCATATAGGTAAACAGGTGAAAGGCCGTAAGTTA | 0.988 |
| TCAATTAGTTGATTAGGGCAACCGAAACAGCGGA | 0.35 |
| AGAATGAGGTTATTTAGATCAGGGAATTGCGGTC | 1.88 |
| TCGGGTAGGTTACCAATGGGGCATTCAGCTTTCT | 0.639 |
| CCGAGCAGGCCAATCTGGGTCACTCAAGGCTTGA | 0.157 |
| GCGACTGGCGCAAAGCAGGTTACCATAAGGTTGG | -0.716 |
| CAAACAAGGTCAAGGTCAAAGTCGGTTTGTGCCA | 6.23 |
| CAAACTAGGTCAAGGTCAAAGACGGTTTGTGCCA | 4.74 |
| GGAACGAGGGCAAGTTGATGGCAGAGTTTGATGG | 0.912 |
| ATCTCTAGGTAAAGTTCAGTGATAGATCGATAGA | 1.47 |

| Sequence | PBM binding z-score |
| --- | --- |
| GCTAGCAGGGCATTTGGGTCACTCAATGACGGGC | 2.15 |
| TCATATTGGTAAAGGTGAAAGTCGAACGATATGA | 0.612 |
| GCGACTGGGGCAATGCAGGTTACCATAAGGTTGG | -0.0726 |
| CCTACTGGGCCACGAAAGGTCATTGCTTCAGTGA | 4.23 |
| ACTACTTGGTCAGCTGAGGTCACACACAATTCGG | 4.74 |
| GACACAGGGTCAAGGCCAGAGTACGCGTATTGAT | 4.36 |
| TCTAGTTGGTCAAAGGTCATACACTCGAAATGCG | 5.38 |
| TGAATGAGGTTATAAGATCAGGGACCGTTGCAAA | 1.25 |
| ACTATTAGTTGAGACGGGGGCAACCGATAGGTTG | 2.71 |
| CCTAGTTCGTCAAGGTCACACACGCTATAGGTAC | 6.46 |
| GCTATTAGTTGAAAGGGCAAGCGAATGATTCTCG | 0.461 |
| CCTAGCAGTCCAATCTGGGTCACTCAAGGCTTGA | 0.794 |
| CCTACTGGGCCAAGGTCCTTGATCAGTCAAAGCA | -0.657 |
| TCTTGTAGATCAATAGAGGTTAAAAAAGTGCGCT | 1.94 |
| ACTCGGAGGACAAAGGTCATAGCTACGCCAGTGA | 4.68 |
| ACTTACGGGTCCACGAGGTTATAGCACGCGTATA | 3.52 |
| GCTAGTTGGTCAGTAAAAGGTCACACAGCGGTCG | 3.95 |
| TCTGCTAGGTCAGTTGGTAAGCTAACGAGCTGCC | -0.00155 |
| ATCTCTAGGTAACCAAGTTCAGGGAATGCCGAAC | 3.85 |
| TCTATCAGGCCAGAGGGTCACTCAAGAGGTACGG | 2.03 |
